Experimental data as given in PubChem BioAssay (NCI).
About 79,000 compounds went through this panel and 15% of them were active in at least one assay; those are over-represented in the sample as a whole. A number with no mark means an inactive call. The source made the active and inactive calls. Rule as the data show it: active = growth inhibition above about 70%; inactive = the rest.

How the values were obtained:
[1] = NCI Yeast Anticancer Drug Screen. Data for the rad50 strain (AID 155);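 also: 0% = growth of vehicle-only cultures of the same strain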; settings: S. cerevisiae rad50 strain growth inhibition, active compounds read high
Summary of the method: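 Compounds were tested on a yeast strain with an engineered DNA damage repair alteration; the reported value is growth inhibition normalised to vehicle treatment.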

[2] = NCI Yeast Anticancer Drug Screen. Data for the mec2-1 strain (AID 157); settings: S. cerevisiae mec2-1 strain, active compounds read high
Summary of the method: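 Cells of the genetically defined mec2-1 yeast strain are incubated with test compound. Inhibition of growth is calculated against vehicle-treated controls.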

[3] = NCI Yeast Anticancer Drug Screen. Data for the sgs1 mgt1 strain (AID 161);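 also: 0% = growth of cultures given vehicle only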; settings: S. cerevisiae sgs1 mgt1 strain, active compounds read high
Summary of the method: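 Test agents were incubated with a DNA-repair-mutant yeast strain. Growth was then read and compared against vehicle-treated controls.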

[4] = NCI Yeast Anticancer Drug Screen. Data for the cln2 rad14 strain (AID 165);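 also: 0% = growth equal to vehicle treated cultures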; settings: S. cerevisiae cln2 rad14 strain, active compounds read high
Summary of the method: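 The screen exposed genetically defined yeast (cln2 rad14) to test compounds and scored growth inhibition relative to vehicle-treated controls.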

[5] = NCI Yeast Anticancer Drug Screen. Data for the bub3 strain (AID 167); settings: S. cerevisiae bub3 mutant strain, active compounds read high
Summary of the method: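 Growth of a checkpoint-deficient yeast mutant is measured after compound exposure. Values represent inhibition relative to vehicle.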

[6] = NCI Yeast Anticancer Drug Screen. Data for the mlh1 rad18 strain (AID 175); settings: S. cerevisiae mlh1 rad18 strain growth inhibition, active compounds read high
Summary of the method: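 Compound-treated yeast growth, normalised to vehicle controls. Strain bears defined DNA repair mutations.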

[7] = at 5.0 µM (retest, dose inferred, filed as 0.5)
[8] = at 50.0 µM (retest, dose inferred, filed as 5.0)

SMILES | growth inhibition [1, 7] | growth inhibition [1, 8] | growth inhibition ([1]; at 50.0 µM) | growth inhibition [2, 7] | growth inhibition [2, 8] | growth inhibition ([2]; at 50.0 µM) | growth inhibition [3, 7] | growth inhibition [3, 8] | growth inhibition ([3]; at 50.0 µM) | growth inhibition [4, 7] | growth inhibition [4, 8] | growth inhibition ([4]; at 50.0 µM) | growth inhibition [5, 7] | growth inhibition [5, 8] | growth inhibition ([5]; at 50.0 µM) | growth inhibition [6, 7] | growth inhibition [6, 8] | growth inhibition ([6]; at 50.0 µM)
C=CCNC(=S)N/N=C(\CCC)c1ccccn1 | 98% (active) | 95% (active) | 99.3% (active) | 99% (active) | 96% (active) | 99.6% (active) | 99% (active) | 96% (active) | 99.6% (active) | 96% (active) | 93% (active) | 99.2% (active) | 98% (active) | 95% (active) | 99.5% (active) | 99% (active) | 95% (active) | 47.9%
CN1CCC(OC(=O)c2ccc3ncccc3c2)CC1 | -6% | 6% | 34.6% | -2% | 4% | 26.6% | -2% | 13% | 17.6% | -5% | 2% | 85.6% (active) | -4% | 2% | 33.9% | -7% | 7% | 32%
O=C(O)CN1CCNCCN(CC(=O)O)CCNCC1 | 66% | 94% (active) | 50.7% | 59% | 93% (active) | 76.1% (active) | 56% | 94% (active) | 69.8% | 25% | 85% (active) | 54.8% | 60% | 95% (active) | 56.2% | 66% | 94% (active) | 56%
CC(c1ccccc1)n1c2ccccc2c2c(N)ncnc21 (configuration not stated) | 6% | 100% (active) | 78.4% (active) | -11% | 100% (active) | 86.8% (active) | 23% | 100% (active) | 89.5% (active) | -4% | 100% (active) | 90.8% (active) | 13% | 100% (active) | 90.3% (active) | 32% | 99% (active) | 91.9% (active)
O=C(N/C(=C\c1cccc([N+](=O)[O-])c1)c1nc2ccccc2s1)c1ccccc1 | 36% | 98% (active) | 98.5% (active) | 29% | 98% (active) | 98.6% (active) | 55% | 98% (active) | 98.9% (active) | 12% | 98% (active) | 98.1% (active) | 40% | 98% (active) | 97.8% (active) | 29% | 98% (active) | 98.2% (active)
N#CC1(C#N)C2C=CC(C3CCC=C32)C1(C#N)C#N (configuration not stated) | 14% | 93% (active) | 0.4% | 17% | 97% (active) | 45.3% | 11% | 96% (active) | 60.5% | 10% | 60% | -16.2% | 25% | 97% (active) | 95% (active) | 25% | 97% (active) | 68.8%
CCOC(=O)/C=C(\C)c1ccc([N+](=O)[O-])cc1 | -158% | -127% | 36.1% | -49% | -51% | -17.3% | -65% | -57% | -17.9% | -63% | -69% | -94.7% | -63% | -54% | 17.1% | -153% | -114% | 3.95%
COc1ccc(C(=O)c2cc(Br)ccc2O)cc1 | -3% | 4% | 89.3% (active) | -6% | 4% | 71.9% (active) | -1% | 18% | 84% (active) | -20% | -9% | 46% | 3% | 11% | 94.5% (active) | -1% | -2% | 90.1% (active)
c1ccc2c(c1)ccc1c2ccc2sc3ccccc3[n+]21 | 71% (active) | 94% (active) | 92.3% (active) | 53% | 96% (active) | 53.9% | 59% | 93% (active) | 91.2% (active) | 62% | 92% (active) | 69.8% | 54% | 92% (active) | 73.5% (active) | 75% (active) | 96% (active) | 91.3% (active)
NS(=O)(=O)c1ccc(NC(=S)/N=C/c2c(O)c3ccccc3[nH]c2=O)cc1 | 20% | 55% | 22.4% | 17% | 26% | -0.65% | -29% | 0% | 25.4% | 3% | 7% | -4.25% | -10% | -8% | -11.8% | 21% | 30% | 27.4%
Nc1cccc2cccnc12 | 31% | 72% (active) | 89.3% (active) | 8% | 14% | 27% | 18% | 48% | 78.4% (active) | 4% | 6% | 18.4% | -3% | -4% | 12.6% | 29% | 66% | 91% (active)
CC1=CC(C)(C)Nc2cc(N)ccc21 | -166% | -193% | 50.5% | -49% | -65% | 20.6% | -64% | -72% | 43.8% | -54% | -82% | -35.5% | -74% | -85% | 39.3% | -148% | -136% | 54.5%
Cc1ccc(C(O)CCN2CCOCC2)c(C)c1 (configuration not stated) | 26% | 69% | 81.5% (active) | 30% | 61% | 45.1% | 44% | 68% | 78% (active) | 44% | 71% (active) | 57.2% | 43% | 82% (active) | 70% | 23% | 65% | 69.2%
N#CSc1ccc(Nc2ccc(SC#N)cc2)cc1 | 98% (active) | 98% (active) | 98.4% (active) | 99% (active) | 99% (active) | 97.6% (active) | 99% (active) | 99% (active) | 98.4% (active) | 99% (active) | 98% (active) | 97.7% (active) | 98% (active) | 97% (active) | 98.2% (active) | 99% (active) | 94% (active) | 97.8% (active)
O=NNc1ncccc1OCc1ccccc1 | 9% | 6% | 56.9% | 6% | 6% | 25.6% | 9% | 14% | 0.75% | 7% | 9% | 3.2% | 10% | 13% | -2.9% | 9% | 15% | 17.8%
CC(C)(C)C(=O)OCC(=O)c1ccc(-c2ccccc2)cc1 | -2% | -6% | 11% | -6% | -6% | -0.25% | -2% | -4% | 13.7% | -9% | -13% | -4.6% | 73% (active) | 86% (active) | 65% | -4% | -8% | 3.75%
C/C=C/C=C\C1OC(O)([C@H](CC)C(=O)NC/C=C/C=C(\C)[C@H](OC)C(C)C2OC(\C=C/C=C/C=C(\C)C(=O)c3c(O)ccn(C)c3=O)[C@H](O)[C@@H]2O)C(O)C(O)C1(C)C (some centres not stated) | -23% | -46% | 35.5% | -26% | -18% | 9.5% | -13% | 34% | 80.5% (active) | -14% | 35% | 26.9% | -42% | -26% | 26.1% | -41% | -62% | 17%
C=CC(=O)c1ccc2c(c1)OCCOCCOCCOCCOCCO2 | -18% | 64% | 77.8% (active) | 4% | 50% | 54.5% | -13% | 40% | 62.8% | 20% | 42% | 4.4% | -4% | 78% (active) | 78% (active) | 0% | 86% (active) | 59.4%
NCCNCCNCc1c2ccccc2c(CNCCNCCN)c2ccccc12 | 13% | 13% | 36.2% | -3% | -3% | 90.9% (active) | 0% | 0% | 90.9% (active) | 5% | 5% | 89.7% (active) | 7% | 7% | 43.8% | 17% | 17% | 90.8% (active)
